In PubChem BioAssay (NCATS):
“And” between values parts separate entries of the source, which are not always exact repeats. Equal values may be shown once. Records with an inconclusive call do not appear. The source made the active and inactive calls. Unless noted, calls follow the shape of the dose curve; as a rule, active = well fitted inhibition curve with a large enough effect; inconclusive = small, poorly fitted or top-dose-only effect; inactive = flat fitted curve, though single readings scatter.

molecular target: Retinoic acid receptor RXR-alpha (Homo sapiens) (UniProt P19793); assay: qHTS assay for small molecule antagonists of retinoid X receptor alpha signaling (AID 588546; active = well fitted inhibition curve with a large enough effect in the signal ratio, with a control signal flat, not every such curve was filed as active; the % refers to the signal ratio;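 also: cells stimulated with 9-cis-retinoic acid as agonist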); settings: HEK293T RXRa-UAS-bla, beta-lactamase ratio, antagonist mode
Sequence (P19793 whole entry, looked up): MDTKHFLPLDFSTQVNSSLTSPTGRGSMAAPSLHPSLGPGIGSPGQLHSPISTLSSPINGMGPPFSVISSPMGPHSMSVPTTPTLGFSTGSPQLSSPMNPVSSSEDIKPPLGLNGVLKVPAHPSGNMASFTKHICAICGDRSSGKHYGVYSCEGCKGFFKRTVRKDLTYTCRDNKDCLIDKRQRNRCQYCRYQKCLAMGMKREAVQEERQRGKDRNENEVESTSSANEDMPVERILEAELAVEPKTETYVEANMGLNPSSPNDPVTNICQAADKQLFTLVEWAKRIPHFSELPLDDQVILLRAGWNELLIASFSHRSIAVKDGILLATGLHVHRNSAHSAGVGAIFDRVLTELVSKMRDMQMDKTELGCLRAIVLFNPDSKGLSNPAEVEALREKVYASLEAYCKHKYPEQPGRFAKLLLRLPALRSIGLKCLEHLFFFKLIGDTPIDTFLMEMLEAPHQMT
Method in brief: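 Beta-lactamase reporter inhibition, read as CCF4 fluorescence ratio (ex 405, em 460/530 nm) after 2 h at RT. HEK293T UAS-bla cells, 2500/well, were stimulated with 9-cis-RA at 500 or 100 nM final alongside test compound for 18 h at 37 C.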
% is scaled to controls: 0 for no effect and ±100 for the full control effect.

Row | Structure (SMILES) | max response
1 | CC(C#N)CCC#N (centres undefined) | -1.63% (inactive)
2 | Nc1cc(Cl)ccc1Cl | 3.06% (inactive)
3 | Nc1cccc(Cl)c1 | -7.21% (inactive)
4 | ClCc1ccccc1 | 6.84% (inactive)
5 | CCC/C=N/O | -0.259% (inactive)
6 | COc1c(C(C)(C)C)cc([N+](=O)[O-])c(C)c1[N+](=O)[O-] | -14.3% (inactive)
7 | O=S(=O)(Cl)c1ccccc1 | -0.573% (inactive) and -10.4% (inactive)
8 | C=CCOCC1CO1 (centres undefined) | 9.76% (inactive)
9 | c1ccoc1 | -5.23% (inactive)
10 | Clc1ccccc1 | -2.2% (inactive)
11 | ClC(Cl)(Cl)C(Cl)(Cl)Cl | 8.66% (inactive)
12 | CCOC(=O)C1OC1(C)c1ccccc1 (centres undefined) | -0.211% (inactive)
13 | C/C=C/CC#N | 13.1% (inactive)
14 | ClC(Cl)C(Cl)Cl | 4.18% (inactive)
15 | Oc1c(Cl)cccc1Cl | 27.8% (inactive)
16 | C=CCO | 7.67% (inactive)
17 | OCCCCO | -1.35% (inactive)
18 | Nn1cnnc1 | 24.4% (inactive)
19 | BrCCc1ccccc1 | 9.1% (inactive)

Row | Structure (SMILES) | max response
20 | Cc1ccccc1[N+](=O)[O-] | 10.9% (inactive)
21 | CCCCOC(=O)c1ccccc1N | 6.01% (inactive)
22 | Clc1cc(Cl)c(Cl)c(Cl)c1 | 14.2% (inactive)
23 | Cc1ccc(N)c(C)c1 | -1.52% (inactive)
24 | C1CC2OC2CC1C1CO1 (centres undefined) | 10.1% (inactive) and -3.3% (inactive)
25 | CN(C)C(=O)Cl | 8.18% (inactive)
26 | CC(=O)NNc1ccccc1 | -22.9% (inactive)
27 | Cc1ccc(N=C=O)cc1N=C=O | 6.03% (inactive) and 0.743% (inactive)
28 | O=C(Cl)OCc1ccccc1 | -3.17% (inactive)
29 | C=CC(=O)OC | -3.6% (inactive)
30 | CCN(CC)N=O | 1.08% (inactive)
31 | OCC(Cl)CCl (centres undefined) | -4.6% (inactive)
32 | CC(C)CON=O | 8.37% (inactive)
33 | CC[N+](=O)[O-] | 5.74% (inactive)
34 | CC(C)(Cl)[N+](=O)[O-] | 5.8% (inactive)
35 | C[N+](=O)[O-] | 4.36% (inactive)
36 | CC(C)OC(=O)Cc1ccccc1 | 8.61% (inactive)
37 | ClCC(Br)CBr (centres undefined) | 13.4% (inactive)

molecular target: Thyroid hormone receptor beta (Homo sapiens) (UniProt P10828); assay: qHTS assay for small molecule antagonists of thyroid hormone receptor beta signaling (AID 588547; active = well fitted inhibition curve with a large enough effect in the signal ratio, with a control signal flat, not every such curve was filed as active; the % refers to the signal ratio;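 also: cells stimulated with 0.4 nM T3 agonist during compound exposure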); settings: TR-UAS-bla HEK293, beta-lactamase ratio, antagonist mode, 18 h
Sequence (P10828 whole entry, looked up): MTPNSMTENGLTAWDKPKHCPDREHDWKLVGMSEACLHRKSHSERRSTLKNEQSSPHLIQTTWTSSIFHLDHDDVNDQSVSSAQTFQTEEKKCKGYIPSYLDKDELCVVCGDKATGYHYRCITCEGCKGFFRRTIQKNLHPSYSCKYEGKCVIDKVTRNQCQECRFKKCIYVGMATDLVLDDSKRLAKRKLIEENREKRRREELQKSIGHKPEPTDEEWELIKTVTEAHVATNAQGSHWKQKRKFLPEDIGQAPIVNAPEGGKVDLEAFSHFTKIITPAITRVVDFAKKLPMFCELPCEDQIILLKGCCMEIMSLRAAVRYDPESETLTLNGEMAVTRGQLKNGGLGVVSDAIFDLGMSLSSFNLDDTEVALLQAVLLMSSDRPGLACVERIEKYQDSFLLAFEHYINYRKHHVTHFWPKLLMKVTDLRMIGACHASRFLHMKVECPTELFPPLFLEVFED
Method in brief: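 TR-UAS-bla GripTite HEK293 cells in 2% charcoal/dextran FBS medium were preincubated 4 h at 37 C, given compound (0.59 nM to 92 uM) plus 0.4 nM T3 (final) for 18 h, then CCF4 for 2 h at RT; Hill fit gave IC50.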

Row | Structure (SMILES) | activity change % (negative = inhibition)
38 | CC(C#N)CCC#N (centres undefined) | 9.23% (inactive)
39 | Nc1cc(Cl)ccc1Cl | 16.8% (inactive)
40 | Nc1cccc(Cl)c1 | 2.78% (inactive)
41 | ClCc1ccccc1 | 2.64% (inactive)
42 | CCC/C=N/O | 3.59% (inactive)
43 | COc1c(C(C)(C)C)cc([N+](=O)[O-])c(C)c1[N+](=O)[O-] | 24.1% (inactive)
44 | O=S(=O)(Cl)c1ccccc1 | -1.94% (inactive) and -0.791% (inactive)
45 | C=CCOCC1CO1 (centres undefined) | 1.27% (inactive)
46 | c1ccoc1 | 20.3% (inactive)
47 | Clc1ccccc1 | 8.57% (inactive)
48 | ClC(Cl)(Cl)C(Cl)(Cl)Cl | 3.45% (inactive)
49 | CCOC(=O)C1OC1(C)c1ccccc1 (centres undefined) | 6.83% (inactive)
50 | C/C=C/CC#N | 15.6% (inactive)
51 | ClC(Cl)C(Cl)Cl | 0.5% (inactive)
52 | C=CCCl | -1.64% (inactive)
53 | Oc1c(Cl)cccc1Cl | -18.9% (inactive)
54 | Brc1cccc(-c2ccccc2)c1 | 0.106% (inactive)

Row | Structure (SMILES) | activity change % (negative = inhibition)
55 | OCCCCO | 10.4% (inactive)
56 | Nn1cnnc1 | 12.8% (inactive)
57 | BrCCc1ccccc1 | -8.86% (inactive)
58 | Cc1ccccc1[N+](=O)[O-] | 6.46% (inactive)
59 | Clc1cc(Cl)c(Cl)c(Cl)c1 | -16.6% (inactive)
60 | Cc1ccc(N)c(C)c1 | 2.7% (inactive)
61 | C1CC2OC2CC1C1CO1 (centres undefined) | 7.88% (inactive)
62 | CN(C)C(=O)Cl | -23.4% (inactive)
63 | CC(=O)NNc1ccccc1 | -1.14% (inactive)
64 | Cc1ccc(N=C=O)cc1N=C=O | -8.5% (inactive)
65 | C=CC(=O)OC | -6.86% (inactive)
66 | OCC(Cl)CCl (centres undefined) | -13.6% (inactive)
67 | CC[N+](=O)[O-] | -0.712% (inactive)
68 | CC(C)(Cl)[N+](=O)[O-] | 9.2% (inactive)
69 | C[N+](=O)[O-] | -5.27% (inactive)
70 | CC(C)OC(=O)Cc1ccccc1 | -4.91% (inactive)
71 | ClCC(Br)CBr (centres undefined) | 6.39% (inactive)

molecular target: Voltage-gated inwardly rectifying potassium channel KCNH2 (Homo sapiens) (UniProt Q12809); assay: qHTS Assay for Small Molecule Inhibitors of the Human hERG Channel Activity (AID 588834); settings: U2OS BacMam hERG, FluxOR thallium flux fluorescence; series mostly up to 92.2 µM; activity change, negative = inhibition: at the top concentration;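 also: lower thallium flux fluorescence means stronger hERG block; nearly all actives have a fitted effect of over 50% in size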; also: potency is read from the fitted curve at half-maximal effect;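 as to activity change, negative = inhibition: U2OS cells transduced with hERG by BacMam; top concentration of the series differs between compounds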
Sequence (Q12809 whole entry, looked up): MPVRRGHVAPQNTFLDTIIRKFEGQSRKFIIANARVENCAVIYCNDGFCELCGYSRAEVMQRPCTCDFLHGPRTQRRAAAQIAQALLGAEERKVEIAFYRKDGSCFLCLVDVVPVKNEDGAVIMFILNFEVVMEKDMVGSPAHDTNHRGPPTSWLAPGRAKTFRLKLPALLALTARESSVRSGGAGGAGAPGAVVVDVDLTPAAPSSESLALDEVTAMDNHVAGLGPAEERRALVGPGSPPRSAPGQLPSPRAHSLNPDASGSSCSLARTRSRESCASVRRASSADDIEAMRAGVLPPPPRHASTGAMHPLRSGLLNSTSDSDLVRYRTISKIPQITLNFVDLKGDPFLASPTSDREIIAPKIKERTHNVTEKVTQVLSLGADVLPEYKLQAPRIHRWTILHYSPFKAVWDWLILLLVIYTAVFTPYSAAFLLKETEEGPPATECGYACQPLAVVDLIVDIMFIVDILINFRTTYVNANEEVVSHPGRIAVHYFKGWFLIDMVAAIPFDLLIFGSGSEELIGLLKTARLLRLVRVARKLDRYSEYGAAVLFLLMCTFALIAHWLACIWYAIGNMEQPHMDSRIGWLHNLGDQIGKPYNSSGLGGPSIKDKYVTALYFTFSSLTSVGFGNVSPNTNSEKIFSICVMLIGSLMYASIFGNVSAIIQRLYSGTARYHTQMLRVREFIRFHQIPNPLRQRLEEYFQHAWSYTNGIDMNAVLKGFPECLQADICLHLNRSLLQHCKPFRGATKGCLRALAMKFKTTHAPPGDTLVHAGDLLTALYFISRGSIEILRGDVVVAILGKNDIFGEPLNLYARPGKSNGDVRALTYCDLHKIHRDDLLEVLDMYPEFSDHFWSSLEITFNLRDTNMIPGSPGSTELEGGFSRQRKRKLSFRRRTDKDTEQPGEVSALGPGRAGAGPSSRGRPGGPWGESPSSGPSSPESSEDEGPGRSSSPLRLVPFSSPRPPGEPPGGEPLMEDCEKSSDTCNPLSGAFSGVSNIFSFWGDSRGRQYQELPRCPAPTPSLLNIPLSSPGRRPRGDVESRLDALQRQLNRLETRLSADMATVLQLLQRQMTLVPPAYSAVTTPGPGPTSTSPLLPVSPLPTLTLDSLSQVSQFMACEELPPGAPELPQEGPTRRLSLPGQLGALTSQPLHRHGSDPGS
Method in brief: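 Cells were infected with hERG-BacMam virus for 4 hrs at room temperature, grown overnight, then seeded at 2000/well. After dye loading and roughly 10 min compound treatment, thallium influx was triggered and fluorescence recorded.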

Row | Structure (SMILES) | activity change, negative = inhibition | Potency
72 | CC(C#N)CCC#N (centres undefined) | -0.177% (inactive) | 
73 | Nc1cc(Cl)ccc1Cl | -1.01% (inactive) | 
74 | Nc1cccc(Cl)c1 | 6.4% (inactive) | 
75 | ClCc1ccccc1 | -5.26% (inactive) | 
76 | CCC/C=N/O | -11.7% (inactive) | 
77 | COc1c(C(C)(C)C)cc([N+](=O)[O-])c(C)c1[N+](=O)[O-] |  | 31.6 µM (active)
78 | O=S(=O)(Cl)c1ccccc1 | 4.35% (inactive) | 
79 | C=CCOCC1CO1 (centres undefined) | 3.7% (inactive) | 
80 | c1ccoc1 | 5.62% (inactive) | 
81 | Clc1ccccc1 | 1.55% (inactive) | 
82 | CCOC(=O)C1OC1(C)c1ccccc1 (centres undefined) | 0.51% (inactive) | 
83 | C/C=C/CC#N | 12% (inactive) | 
84 | ClC(Cl)C(Cl)Cl | -5.68% (inactive) | 
85 | C=CCCl | 5.57% (inactive) | 
86 | Oc1c(Cl)cccc1Cl | 4.61% (inactive) | 
87 | Brc1cccc(-c2ccccc2)c1 |  | 35.5 µM (active)
88 | C=CCO | 0.255% (inactive) | 
89 | OCCCCO | 1.62% (inactive) | 
90 | Nn1cnnc1 | 7.3% (inactive) | 

Row | Structure (SMILES) | activity change, negative = inhibition | Potency
91 | BrCCc1ccccc1 | 4.42% (inactive) | 
92 | Cc1ccccc1[N+](=O)[O-] | -0.13% (inactive) | 
93 | CCCCOC(=O)c1ccccc1N | -13% (inactive) | 
94 | Clc1cc(Cl)c(Cl)c(Cl)c1 | -15.6% (inactive) | 
95 | Cc1ccc(N)c(C)c1 | -1.52% (inactive) | 
96 | C1CC2OC2CC1C1CO1 (centres undefined) | 7.74% (inactive) | 
97 | CN(C)C(=O)Cl | -0.549% (inactive) | 
98 | CC(=O)NNc1ccccc1 | -0.321% (inactive) | 
99 | Cc1ccc(N=C=O)cc1N=C=O | 4.52% (inactive) | 
100 | O=C(Cl)OCc1ccccc1 | -1.42% (inactive) | 
101 | C=CC(=O)OC | 14.7% (inactive) | 
102 | CCN(CC)N=O | 13.2% (inactive) | 
103 | OCC(Cl)CCl (centres undefined) | 7.46% (inactive) | 
104 | CC(C)CON=O | 1.35% (inactive) | 
105 | CC[N+](=O)[O-] | -1.64% (inactive) | 
106 | CC(C)(Cl)[N+](=O)[O-] | 2.78% (inactive) | 
107 | C[N+](=O)[O-] | -3.19% (inactive) | 
108 | CC(C)OC(=O)Cc1ccccc1 | 4.22% (inactive) | 
109 | ClCC(Br)CBr (centres undefined) | 10.6% (inactive) | 
